Compounds with a hit are over-represented: about 21% of the library has one in this group of screens.
Shiga toxin inh: inhibitors of Shiga toxin in Vero cells; 290,000 compounds, 9.2% hits; inhibition, % at 38.7 µM; AID 2315; Vero cells, Shiga toxin protein synthesis inhibition reporter; in the data active = inhibition mostly above about 28%, no sharp cut-off; inactive = mostly below about 43%; also: 0% is about no effect
Pf growth 48h: inhibits P. falciparum growth in the first generation, 48 h; P. falciparum luciferase growth in erythrocytes, 48 h; AID 504832; 310,000 compounds, 5.9% hits; Potency, µM (top dose mostly 28.7 µM), without a hit: at the highest dose activity change, negative = inhibition, hits mostly inhibitors; also: potency is read from the fitted curve at half-maximal effect; % is scaled to controls: 0 for no effect and ±100 for the full control effect
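Luciferase-expressing parasites in RBCs, 2% Hct / 0.1% parasitemia final; RPMI 1640 + 0.5% Albumax; 37 C, 5% CO2, one generation; luminescence read-out, lower signal = inhibition.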
Pf growth 96h: inhibits malaria parasite growth, 96 h; P. falciparum luciferase reporter growth, 96 h; Potency, µM (titrated, usually from 28.7 µM), for the others: at the highest dose activity change, negative = inhibition, actives largely listed as inhibitors; 320,000 compounds, 6.9% hits; AID 504834; also: potency is read from the fitted curve at half-maximal effect; % is scaled to controls: 0 for no effect and ±100 for the full control effect
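Luminescence readout: decreased luciferase signal marks inhibited growth of reporter-expressing P. falciparum in infected red cells (2% hematocrit, 0.05% parasitemia final), exposed to compound two generations (96 h, 37 C, 5% CO2).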
CHX counter: counter-screen for Shiga toxin inhibitors: cycloheximide protein synthesis inhibition | 300,000 compounds, 12% hits | AID 2314 | max response, % | cell reporter, cycloheximide protein synthesis inhibition counterscreen; in the data active = max response mostly above about 13%, no sharp cut-off; inactive = mostly below about 14%; also: read at 38.3 µM for the half of the compounds with a filed dose; 0% is about no effect
NS1 inh: influenza NS1 inhibition; Potency, µM (highest dose often 46.1 µM), inactives show at the top dose activity, positive = more growth; 270,000 compounds, 0.4% hits; AID 2326; calls by dose curve; also: potency is read from the fitted curve at half-maximal effect; actives are rising curves; nearly all actives have a fitted effect of over 50% in size
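S. cerevisiae expressing influenza A NS1, grown in glucose, washed, then diluted 1:100 into pH 6.0 -URA galactose medium with 23 nl compound. Growth recovery read as OD600; NS1-free strain serves as control.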
SARS PLP yeast: inhibitors of SARS-CoV papain-like protease in yeast | S. cerevisiae expressing SARS-CoV PLpro, growth rescue | Potency, µM (highest dose often 32.9 µM), inactives show at the top dose activity, positive = growth rescue, most hits filed as activators | 330,000 compounds, 0.19% hits; calls by dose curve; also: potency is read from the fitted curve at half-maximal effect; 0% is about no effect; nearly all actives have a fitted effect of over 55% in size
* = called active by the depositor; ? = inconclusive; · = no result shown; [ ] = dose if it differs, or a comment. Unless noted, calls follow the shape of the dose curve; as a rule, active = well fitted inhibition curve with a large enough effect; inconclusive = small, poorly fitted or top-dose-only effect, or another doubt; inactive = no such curve, though single readings can be large or run the other way.

SMILES	Shiga toxin inh	Pf growth 48h	Pf growth 96h	CHX counter	NS1 inh	SARS PLP yeast
C=CCOn1c(=O)c(-c2ccccc2)[n+]([O-])c2ccccc21	1	24%	?	2	·	5%
CCCC1=[N+](CC(=O)c2ccc(C)cc2)CCn2cccc21	-6	10µM*	?	1	-3%	13%
CS(=O)(=O)c1ccc(C(=O)OCC(=O)NC(=O)C2CCCCC2)cc1[N+](=O)[O-]	18	?	?	18	·	-1%
COc1ccc(OC)c(S(=O)(=O)NCc2csc(-c3ccccc3)n2)c1	-9	-10%	-1%	1	-14%	-3%
CC1CCCN(C(=O)C(C)Nc2cc(Cl)ccc2N2CCOCC2)C1 (configuration not stated)	-4	?	0.66µM*	0	0%	5%
Cc1ccccc1NC(=O)c1ccc(NC(=O)C2CC(=O)OC23CCCCC3)cc1 (configuration not stated)	-8	13µM*	27%	-1	-4%	1%
Cc1cccnc1NC(=S)Nc1ncccc1C	68*	163%	368%	31*	-1%	-4%
COC(CNC(=O)c1cn(C)c2ccc(S(=O)(=O)N3CCOCC3)cc2c1=O)OC	11	-5%	9.3µM*	12	0%	-2%
Cc1c(-c2ccccc2)sc(N)c1C(=O)N1CCOCC1	-2	13µM*	4%	2	-6%	4%
O=C(O)CN1C(=O)c2ccc(Oc3cccc4c3C(=O)N(CC(=O)O)C4=O)cc2C1=O	-11	-3%	·	-3	3%	4%
CC(C)CC(NC(=O)C(CO)NC(=O)C1CCC(=O)N1)C(N)=O (configuration not stated)	28	1%	10µM*	6	·	0%
O=C(NCC1CCCN1S(=O)(=O)c1cccs1)C(=O)Nc1ccccc1Cl (configuration not stated)	·	?	-13%	·	·	0%
CC[C@H](C)[C@H](NC(=O)[C@H](Cc1ccc(O)cc1)NC(=O)[C@@H](NC(=O)[C@H](CCCN=C(N)N)NC(=O)[C@@H](N)CC(=O)O)C(C)C)C(=O)N[C@@H](Cc1ccc(N)cc1)C(=O)N1CCC[C@H]1C(=O)N[C@@H](Cc1ccccc1)C(=O)O	11	·	·	2	·	·
CCC(=O)Nc1cccc(NC(C)=O)c1	-6	·	8%	-3	6%	-3%
CCCS(=O)(=O)n1nc(-c2ccc(OC)cc2)cc1N	11	·	10µM*	1	1%	9%
CCOc1ccc(Cl)cc1/C=N/NC(=O)CNC(=O)c1ccccc1	-5	-4%	0%	-6	-7%	28%
CC(C)CNC(=O)COc1ncnc2sccc12	-13	14%	9%	1	·	-6%
COC(=O)c1cc(C#N)c(NCc2ccc(Cl)cc2Cl)nc1C	-9	6%	38%	-4	-4%	1%
Nc1ccccc1-c1nc2ccccc2c(=O)o1	29*	-7%	?	18*	-11%	-7%
Cc1ccc2nccc(C(=O)N3CCCC(Nc4ccc(C)c(C)c4)C3)c2c1 (configuration not stated)	-8	?	-17%	-10	-1%	-2%
COc1ccc(C(C)(C)C)cc1NC(=O)Nc1ccc2c(c1)OCO2	31	?	291%	11	-111%	-88%
COC(=O)CCC(NC(=O)c1cc(C)oc1C)C(=O)OC (configuration not stated)	-4	12%	10µM*	2	3%	23%
COc1ccc2oc(C(=O)OCC(=O)N3CCCCC3C)c(C)c2c1 (configuration not stated)	·	·	·	·	·	-1%
CN(C)C(=O)c1ccc(NC(=O)COC(=O)/C=C/c2cccs2)cc1	·	-10%	36%	·	·	3%
Cn1ccnc1C[C@@](C)(O)c1ccccc1	·	·	·	·	-3%	·
SMILES	Shiga toxin inh	Pf growth 48h	Pf growth 96h	CHX counter	NS1 inh	SARS PLP yeast
COc1cccc(NC(=O)CSC(N)=O)c1	36*	?	-30%	18	?	-9%
O=S(=O)(Nc1ccc(Cl)cn1)c1ccc2c(c1)OCCO2	·	16%	3%	·	·	-1%
Cc1ccnc(SCC(=O)N2CCN(C(c3ccccc3)c3ccccc3)CC2)n1	-10	·	15µM*	-5	-14%	2%
CCCCCC(O)(c1ccc(OC)cc1)C(CN1CCOCC1)c1ccccc1 (configuration not stated)	-6	1.7µM*	8%	-3	-2%	-1%
O=C(CN1CCN(S(=O)(=O)c2ccc(F)cc2)CC1)Nc1cc(C(F)(F)F)ccc1Cl	38	?	?	-2	-32%	-1%
CCOc1ccc(N2C(=O)CC(N3CCN(c4ccc(Cl)cc4)CC3)C2=O)cc1 (configuration not stated)	-18	1%	3.3µM*	2	-35%	-24%
Cn1nc(C(F)(F)F)cc1-c1ccc(S(N)(=O)=O)s1	68*	27%	62%	38*	5%	1%
